High-throughput results as filed in PubChem BioAssay.
FLuc inh: qHTS Assay for Inhibitors of Firefly Luciferase. Luciferin 4-monooxygenase (Photinus pyralis), P08659. purified firefly luciferase, luminescence, 8 min. Potency, µM (doses to about 57.1 µM), without a hit: at the highest dose activity change, negative = inhibition, most hits filed as inhibitors. actives 2.2% (n = 72,000); further: on the % scale 0 is the no-effect control and ±100 the full control effect; nearly all actives have a fitted effect of over 40% in size
Target sequence (P08659 whole entry, looked up): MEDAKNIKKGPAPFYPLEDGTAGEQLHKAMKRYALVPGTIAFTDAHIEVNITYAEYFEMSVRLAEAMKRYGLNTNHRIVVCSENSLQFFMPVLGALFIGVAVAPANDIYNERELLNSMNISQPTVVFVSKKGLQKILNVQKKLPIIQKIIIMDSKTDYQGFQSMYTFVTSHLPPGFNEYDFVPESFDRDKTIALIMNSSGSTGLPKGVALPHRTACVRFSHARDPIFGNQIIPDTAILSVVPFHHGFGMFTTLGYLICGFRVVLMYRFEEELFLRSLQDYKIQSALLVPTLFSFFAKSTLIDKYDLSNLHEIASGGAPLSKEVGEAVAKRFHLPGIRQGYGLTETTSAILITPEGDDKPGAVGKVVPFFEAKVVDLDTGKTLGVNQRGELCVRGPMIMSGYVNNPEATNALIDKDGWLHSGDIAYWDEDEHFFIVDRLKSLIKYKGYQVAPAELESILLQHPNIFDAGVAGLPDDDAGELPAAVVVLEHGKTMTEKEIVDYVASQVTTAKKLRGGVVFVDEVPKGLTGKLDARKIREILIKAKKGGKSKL
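Titration-based qHTS; buffer 50 mM imidazole pH 7.2, 50 mM KCl, 7 mM MgCl2, 10 uM ATP, 0.01% Tween 20, 0.05% BSA; luciferase/luciferin detector mix added after compound; 8 min, ambient; luminescence.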
GBA activity: Glucocerebrosidase; actives 1.1% (n = 48,000); purified enzyme, resorufin glucoside fluorescence (screen aimed at inhibitors), 20 min; Potency, µM; in the data active means potency below about 15 µM; inconclusive means mostly about 16 µM to 33 µM;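 further: the screen sought inhibitors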
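Normal human glucocerebrosidase (0.2 nM final) was assayed with resorufin β-D-glucopyranoside (30 uM final) in 50mM citric acid/KH2PO4, 10mM sodium taurocholate, 0.01% tween-20, pH 5.9. Compounds were titrated; fluorescence (Ex 548, Em 600) read after 20 min at RT.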
Casp1 inh: qHTS Assay for Allosteric/Competitive Inhibitors of Caspase-1; P29466; Caspase-1 enzyme, Ac-WEHD-AFC fluorogenic rate; Potency, µM (top dose mostly 57.5 µM), for inactives: at the top dose activity change, negative = inhibition, actives largely listed as inhibitors; actives 0.03% (n = 75,000); AID 900, 2007;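 further: plate controls were vehicle for no effect and no substrate for full effect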
Bst PK mod: Pyruvate Kinase. actives 1.2% (n = 51,000). purified pyruvate kinase, luminescence ATP production; ribose 5-phosphate activator present at AC10. AID 361, 2006. Potency, µM; in the data active means potency below about 11 µM; inconclusive means mostly about 12 µM to 25 µM;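 the screen sought inhibitors and activators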;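 further: scaled between full activation by ribose 5 phosphate and full inhibition by luteolin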
Caspase-7 inhib: qHTS Assay for Allosteric/Competitive Inhibitors of Caspase-7 | P55210 | recombinant caspase-7, Ac-DEVD-AFC fluorescence rate | actives 0.02% (n = 75,000) | Potency, µM (series often up to 57.5 µM), for the others: top-dose activity change, negative = inhibition, most hits filed as inhibitors | AID 889, 2007; active means well fitted inhibition curve with a large enough effect in the main read-out, with a control signal flat, not every such curve was filed as active; inconclusive means small, poorly fitted or top-dose-only effect, or a change in a side signal; further: % of control where 0% means no effect
The depositor's hits bear a star; i = inactive; ? = inconclusive; · = no result shown; [ ] = remark or other dose. Shown are actives, neighbours in structure and some others; about 3.1% of the full set was active somewhere. Unless noted, the call rests on the fitted dose curve; in most records, active means well fitted inhibition curve with a large enough effect; inconclusive means small, poorly fitted or top-dose-only effect; inactive means flat fitted curve, though single readings scatter. Potency means the concentration at half of the fitted maximal effect.

SMILES	FLuc inh	GBA activity	Casp1 inh	Bst PK mod	Caspase-7 inhib
O=C(Nc1ccc2c(c1)nc1n2CCSC1)c1ccco1	6.31µM*	·	-11.3%	4.58*	-28.4%
CCN1CCN(c2cc(C)c3cc(NC(=O)c4cnccn4)ccc3n2)CC1	-7.6%	·	-2.5%	·	-4.7%
COC(=O)c1c(C)[nH]c(C(=O)COC(=O)Cc2ccc3c(c2)OCCO3)c1C	-1.5%	14.6*	-2.0%	>57	-4.1%
Nc1c(Br)cc2oc(-c3ccccc3)nc2c1Br	-13.2%[25.5 µM]	·	·	·	·
CC1(C)Oc2ccc(NC(=O)C3COc4ccccc4O3)cc2O1 (centres undefined)	12.6µM*	>76.9	0.1%	?	-3.7%
COc1ccc(/C=N\n2nnc3ccccc32)cc1	3.16µM*	>76.9	-3.0%	2.16*	-8.8%
COc1ccc(/C=N/n2cnnc2SCCO)cc1OC	·	·	-2.7%	·	-1.7%
CC(C)Oc1ccc(C(=O)Nc2ccc(N(C)C)cc2)cc1	3.16µM*	·	-1.2%	·	0.7%
O=C(c1ccc(N2CCOCC2)cc1)c1cccs1	10µM*	>76.9	-7.3%	?	-2.3%
Cc1ccc(O)c(N=CC2=C(O)c3ccccc3C2=O)c1	25.1µM*	·	-7.9%	·	-15.0%
C[C@H](NC(=O)c1ccc(Cl)c(Cl)c1)c1ccc(-c2ccccc2)cc1	4.8%[11.4 µM]	·	-0.6%[11.5 µM]	·	-3.0%[11.5 µM]
COc1ccc(Nc2ncccc2C(=O)Nc2ccccc2)cc1	-4.0%	>76.9	-0.7%	>57	-1.7%
O=C(NCc1ccco1)C(c1ccco1)N(CCc1ccccc1)C(=O)Cn1nnc2ccccc21 (centres undefined)	-2.9%	>76.9	-5.4%	>57	-2.1%
NC1=N[C@H](c2ccc(Cl)cc2)N(c2ccc(S(N)(=O)=O)cc2)C(N)=N1	1.7%[11.4 µM]	·	-0.3%[11.5 µM]	·	-2.3%[11.5 µM]
O=C(c1cc2ccccc2oc1=O)N1CCN(c2ccc(N3CCOCC3)nn2)CC1	15.8µM*	·	-2.8%	·	-2.0%
Cc1nc(Nc2nc3ccccc3o2)nc2c1CCC2	7.94µM*	·	-2.1%	·	-1.9%
CC(C)c1ccc(S(=O)(=O)N2CCN(C(=O)c3cccc(F)c3)CC2)cc1	0.2%	15.2*	-0.4%	>57	-3.8%
Cc1ccccc1OCC(=O)Nc1cccc(N(C)S(C)(=O)=O)c1	20µM*	>76.9	-0.3%	·	-0.2%
CC(C)(C)NC(=O)c1ccc(NC(=O)C2COc3ccccc3O2)cc1 (centres undefined)	-0.3%	>76.9	2.8%	>57	-0.9%
Cc1cc(N2CCN(C)CC2)nc2ccc(NC(=O)c3ccc4c(c3)OCO4)cc12	25.1µM*	1.06*	-4.6%	·	1.6%
c1ccc(CCc2nc(-c3ccccn3)no2)cc1	-22.0%	>76.9	1.0%	>57	-0.7%
CC(C)[C@@H](C)/C=C\[C@@H](C)[C@@H]1CC[C@H]2C3=CC=C4C[C@@H](O)CC[C@]4(C)[C@H]3CC[C@]21C	1.3%[11.4 µM]	·	0.6%[11.5 µM]	·	-2.4%[11.5 µM]
CC1(C)Cc2nc3sc4c(SCC(=O)NCc5ccco5)ncnc4c3cc2CO1	5.01µM*	>76.9	-2.7%	i	-3.5%
O=C(c1cc2ncc(Br)cn2n1)N1CCN(C(=O)c2ccco2)CC1	1.1%	>76.9	3.4%	>57	-0.9%
Cc1cc(NC(=O)CSc2ccc(-c3nc4cc(C)c(C)cc4[nH]3)cn2)no1	0.316µM*	>76.9	0.0%	i	-1.3%
SMILES	FLuc inh	GBA activity	Casp1 inh	Bst PK mod	Caspase-7 inhib
Cc1cc(C)c2c(SCc3ccc(Cl)cc3Cl)nc(N)nc2n1	0.9%[11.4 µM]	·	-1.9%[11.5 µM]	·	-3.5%[11.5 µM]
COc1ccc(-c2cc3nc4n(c(=O)c3s2)CCC4)cc1	2.51µM*	>76.9	1.0%	3.85*	1.8%
O=C(c1cccc(F)c1)N1CCN(S(=O)(=O)c2ccccc2)CC1	2.7%	·	0.9%	·	1.0%
COC(=O)c1[nH]c2ccc(C)cc2c1NC(=O)CN1CCCCC1C (centres undefined)	2.1%	>76.9	-0.9%	>57	0.8%
O=C(CSc1ncnc2sc3c(c12)CCCC3)c1ccco1	31.6µM*	>76.9	-3.2%	·	1.6%
Cc1ccc(S(=O)(=O)N2C(=O)CCC2C(=O)Nc2ccc3c(c2)OCCO3)cc1 (centres undefined)	3.4%	>76.9	0.6%	2.28*	-0.8%
COc1ccc(Nc2cc(C)nc(N3CCOCC3)n2)cc1	-3.1%	10.7*	-2.1%	1.52*	-0.7%
CC1Cc2ccccc2N1C(=O)C1CCCN(S(=O)(=O)c2cccc3cccnc23)C1 (centres undefined)	2.1%	·	-4.7%	·	-7.6%
Cc1ccc(NC(=O)N(Cc2ccc3c(c2)OCO3)Cc2cc3cc4c(cc3[nH]c2=O)OCCO4)cc1	3.2%	>76.9	-3.2%	>57	0.4%
CC(C)OC(=O)CSc1nnc(-c2ccc(O)cc2)n1Cc1ccccc1	25.1µM*	>76.9	2.6%	·	-3.2%
CC(=O)N1CCN(c2ccc(NCc3cccs3)cc2)CC1	-1.7%	i	-1.0%	>57	0.1%
COCCNc1c(-c2ccc(O)cc2)nc2ccc(Cl)cn12	-0.7%	6.94*	·	>57	?
